Out of some 290,000 compounds screened, about 2,300 (0.79%) were called active. This is one part of a sample in which actives are shown more often than they occur. Unmarked numbers belong to inactive results. No stated cut-off is given here; in the data, active means inhibition above about 22%; inactive means the rest.

The nature of the test: cytotoxicity in IEC-6 intestinal epithelial cells, primary screen, cytotoxicity control for KLF5 inhibitor project, cell-based, luminescence (AID 1825).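 Further: 0% = plate median of test compound wells and 100% = cytotoxic reference compound wells.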 As to conditions: IEC-6 cytotoxicity, luminescence viability; at 5 µM; active compounds read high.
Consider `COc1ccc(-c2ccc(CCC(=O)O)n2NC(=O)c2ccc(C(C)(C)C)cc2)cc1`, for which the inhibition (in general, the relative decrease from the control value, in per cent) is -6.8%. With `CC(C)(C)NS(=O)(=O)c1ccc(NC(=O)C2CCCO2)cc1` (configuration not stated), the inhibition is -5%. The result for `Cc1cccc2c1N(CC(=O)OC(C)C)C(=O)C2=O` reads 2.7%. Next, `CCc1ccc(OCC2c3cc(OC)c(OC)cc3CCN2C(C)=O)cc1` (configuration not stated): 9%. `COC(=O)C1=C(C)NC(=O)CC1c1ccccc1OC` (configuration not stated): the inhibition is -0.1%. Next, `Cc1cccnc1NC(=O)c1cccc(S(=O)(=O)N2CCN(c3ccc(F)cc3)CC2)c1`: 2.3%. `C[C@@H](NC(=O)[C@@H]1Cc2ccccc2CN1)C(=O)NC1CCCC1`: the inhibition was 0.2%. The result for `COc1ccc(-c2nc3n(c(=O)c2C#N)CCS3)c(OC)c1` reads 1.6%; that for `COc1ccc(C23NCCN2C(=O)c2ccccc23)cc1` (configuration not stated), 1.3%. Next, `NC(=O)Cn1cc(/C=N\NS(=O)(=O)c2ccccc2)c2ccccc21`: 1.4%. On to `COc1ccc(NC(=O)c2cccc3c2C(=O)N(CC2CCCO2)C3)cc1OC` (configuration not stated), for which the inhibition is -0.8%. Regarding `O=C(COC(=O)c1ccc(F)cc1)Nc1nc2ccc([N+](=O)[O-])cc2s1`, the inhibition is -0.2%. `CN1C(=O)c2ccc(C(=O)Nc3ccc(Br)cn3)cc2C1=O`: the inhibition is 5.5%. Regarding `Cc1nc2ccccc2n1CC(O)c1ccccc1` (configuration not stated), the inhibition was 0%.

Turning to `O=C(Nn1cnnc1)c1cc(Cl)ccc1Cl`, the inhibition was 1.3%. As to `COc1ccccc1-c1nnc(NC(=O)c2cccc(N3C(=O)CCC3=O)c2)o1`, the inhibition is -5.8%.

With `O=c1oc2ccccc2cc1-c1cn(-c2ccccc2)c(=S)[nH]1`, the inhibition was 30.6% (active). The result for `COc1cc(N=Cc2c(O)c3ccccc3oc2=O)c(OC)cc1Cl` reads 2.7%.

Turning to `COc1ccc(N2CCN(S(=O)(=O)c3ccc4c(c3)NC(=O)C(C)C(=O)N4)CC2)cc1` (configuration not stated), the inhibition was 1%. Next, `CCCC(=O)Nc1nc2ccc(NC(=O)c3cccnc3)cc2s1`: 30.2% (active); `O=C1C(=O)N(CC2COc3ccccc3O2)c2ccccc21` (configuration not stated): 65.8% (active); `O=C(Nc1nc2ccc([N+](=O)[O-])cc2s1)c1ccc(S(=O)(=O)N2CCCc3ccccc32)cc1`: 2.9%.

On to `COc1cccc2cc(-c3cc(=O)oc4cc(C)c(O)cc34)oc12`, for which the inhibition was -3.7%.

On to `COc1cccc(C(O)c2nc3ccccc3n2C)c1` (configuration not stated), for which the inhibition is -1%. For `COc1ccc(Cl)cc1NC(=O)CN(C)Cc1ccc(OC)c(OC)c1`, the inhibition was 5.1%.

For the compound `Nc1nonc1-n1nnc(C(=O)N/N=C\c2ccncc2)c1CN1CCCCC1`, the inhibition was -0.8%. The result for `Nc1c(C(=O)NCc2ccccc2)nnn1Cc1cccc(Cl)c1` reads 24.6% (active); that for `C[C@@H]1C[C@@H]2O[C@H]2/C=C\C=C\C(=O)Cc2c(Cl)c(O)cc(O)c2C(=O)O1`, 44.5% (active).

As for `Cc1cc(-c2ccc(C)c(S(=O)(=O)NCCCN(Cc3ccccc3)C(C)C)c2)on1`, the inhibition was 6.1%. On to `CCOC(=O)c1c(C)[nH]c(C)c1S(=O)(=O)N(C)CC(=O)Nc1ccccc1C`, for which the inhibition was -0.8%. With `Cc1cc2c(cc1S(=O)(=O)CCC(=O)NCc1ccccc1)OCC(=O)N2`, the inhibition was 11%. Next, `Cc1ccc(Oc2nc(-c3ccccn3)nc3ccccc23)cc1`: 8.9%; `O=C(Nc1cccnc1Cl)c1cc(-c2ccccc2O)on1`: -3.1%. The result for `Oc1cccc(/C=N/Nc2ccc(Cl)nn2)c1O` reads 99.5% (active); that for `COc1ccccc1/C=C/C(=O)NC1CC2CCC1C2` (configuration not stated), 4.4%.

As for `C=C(C)Cn1c(C)cc(C)c(S(=O)(=O)c2ccccc2C)c1=O`, the inhibition is -2.1%. `CCc1c(C)nc2c(-c3ccccc3)c(C)nn2c1Nc1ccc(NC(C)=O)cc1`: the inhibition was -10.5%. Next, `CCOc1ccc(NC(=O)c2nc(SCC)ncc2Cl)cc1`: 12.7%; `CC(=O)Nc1c2c(nn1-c1ccc(C)cc1C)CS(=O)C2` (configuration not stated): -0.7%. As for `CC[C@H]1CN2CCc3cc(OC)c(OC)cc3[C@@H]2C[C@@H]1C[C@H]1NCCc2cc(OC)c(OC)cc21`, the inhibition is 98.9% (active).

For `COc1ccc(N(C(=O)CNC(=O)c2ccco2)C(C(=O)NCC2CCCO2)c2ccccc2)cc1Cl` (configuration not stated), the inhibition was 4.1%.

On to `Cc1ccccc1NC(=O)c1ccccc1NS(=O)(=O)c1cccc2cccnc12`, for which the inhibition was -2.7%. In the case of `O=C(Nc1ccccc1Cl)Nn1cnnc1`, the inhibition was 0.2%.

`CCCCNC(=O)CCn1nc(-c2ccc(Cl)cc2)ccc1=O`: the inhibition is -2.4%. The result for `CC[n+]1cc(C)ccc1/C=C/c1ccc(N(C)C)cc1` reads 38.6% (active); that for `CCOC(=O)c1[nH]c2c(c1-c1ccccc1)C(=O)CC(c1ccc(Cl)cc1)C2` (configuration not stated), 2%; that for `Clc1cccc(N=C2NN=C(c3ccc4c(c3)OCCO4)CS2)c1`, -1.6%. Next, `CSc1nc2ccc(NC(=O)c3c(F)cccc3F)cc2s1`: 8.5%. Next, `COc1cccc(OC)c1C(=O)Nc1c(C(=O)N2CCN(c3ccccn3)CC2)oc2ccccc12`: 0%. Take `O=S(=O)(NC1CCCC1)c1ccc(-n2cnnn2)cc1`: the inhibition is -0.4%. Turning to `CCN1/C(=C\c2ccc3ccccc3[n+]2CC)Sc2cc(C)ccc21`, the inhibition is 54.6% (active).

For `NC(=O)c1oc2ccccc2c1NC(=O)Cc1ccccc1`, the inhibition is -3.9%.

`COc1ccc(N2C(=O)C(Cc3ccccc3)NC2=S)cc1` (configuration not stated): the inhibition is 3.8%.

`COc1ccc(CC(=O)N/N=C(\C)c2ccccn2)cc1`: the inhibition is 2%.

Consider `CCN1CCN(CCNC(=O)c2ccc(/C=C3/Sc4ccccc4N(Cc4cccc(C)c4)C3=O)cc2)CC1`, for which the inhibition was 7.2%. With `CC(C)OC(=O)CN1C(=O)c2ccccc2C1=O`, the inhibition is 1.2%. Next, `O=C(Nc1nnc(C2CC2)s1)c1cc(Cl)sc1Cl`: 0.1%; `Cc1ccc(OCCOc2cccc(/C=N/NC(N)=O)c2)cc1`: 3.9%; `O=C(CN1C(=O)C2C3C=CC(C3)C2C1=O)Nc1nc(-c2ccccn2)cs1` (configuration not stated): 32.2% (active).

Turning to `CNC(=O)C1CCN(S(=O)(=O)c2c(C)noc2/C=C/c2cccc(C)c2)CC1`, the inhibition is -7.8%. As to `COc1cccc(C(=O)Nc2ccc(N3CCCC3)cc2)c1`, the inhibition is 24.2% (active). Next, `COCCN1C(=O)C(=O)/C(=C(/O)c2ccc(S(=O)(=O)N3CCOCC3)cc2)C1c1ccc(O)c(OC)c1` (configuration not stated): -5.5%.
